The results in this text go back to publication PMC4336329 (PLoS ONE, 2015).

The structures appear in SMILES notation. Out of some 310,000 compounds screened, about 14,000 (4.5%) showed an effect of 50% or more. Effects have a minus sign here. Only a selection was taken, and strong results are over-represented in it overall.
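Further: peak tail current of the secondary pulse compared with the same well before compound.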

human ether-à-go-go-related gene (hERG) potassium channel, sequence (Q12809 whole entry, looked up): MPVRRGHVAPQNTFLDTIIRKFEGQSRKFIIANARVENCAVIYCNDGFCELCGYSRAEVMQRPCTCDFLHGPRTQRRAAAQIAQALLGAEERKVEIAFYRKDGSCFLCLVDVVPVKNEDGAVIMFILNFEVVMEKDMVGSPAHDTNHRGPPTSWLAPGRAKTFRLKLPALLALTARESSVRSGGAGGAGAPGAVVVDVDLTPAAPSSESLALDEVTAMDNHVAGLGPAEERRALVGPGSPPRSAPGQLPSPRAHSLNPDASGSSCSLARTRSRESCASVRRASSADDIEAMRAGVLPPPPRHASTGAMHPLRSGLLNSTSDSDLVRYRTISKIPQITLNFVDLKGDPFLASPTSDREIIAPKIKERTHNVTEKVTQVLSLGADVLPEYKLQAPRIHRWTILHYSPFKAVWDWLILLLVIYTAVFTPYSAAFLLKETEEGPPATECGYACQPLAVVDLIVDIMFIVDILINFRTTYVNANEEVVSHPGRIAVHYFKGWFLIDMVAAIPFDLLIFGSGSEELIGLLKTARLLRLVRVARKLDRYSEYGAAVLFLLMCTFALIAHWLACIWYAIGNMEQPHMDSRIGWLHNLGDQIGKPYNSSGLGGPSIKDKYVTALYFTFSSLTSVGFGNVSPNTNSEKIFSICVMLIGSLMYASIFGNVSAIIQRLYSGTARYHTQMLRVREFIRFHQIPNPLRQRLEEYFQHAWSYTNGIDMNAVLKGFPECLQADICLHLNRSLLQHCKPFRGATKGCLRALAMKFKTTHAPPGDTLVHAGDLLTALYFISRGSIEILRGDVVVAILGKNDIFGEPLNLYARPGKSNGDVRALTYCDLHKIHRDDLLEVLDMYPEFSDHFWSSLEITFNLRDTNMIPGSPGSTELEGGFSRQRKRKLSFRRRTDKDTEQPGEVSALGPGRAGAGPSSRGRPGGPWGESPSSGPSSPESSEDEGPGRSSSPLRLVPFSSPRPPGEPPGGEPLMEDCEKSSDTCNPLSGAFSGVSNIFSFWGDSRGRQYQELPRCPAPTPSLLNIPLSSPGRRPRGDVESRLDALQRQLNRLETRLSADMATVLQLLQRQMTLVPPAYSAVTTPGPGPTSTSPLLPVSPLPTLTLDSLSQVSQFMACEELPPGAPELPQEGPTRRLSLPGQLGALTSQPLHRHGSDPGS

This assay has as its target human ether-à-go-go-related gene (hERG) potassium channel (human, UniProt Q12809). The experiment in a line: primary screen, population patch clamp on CHO cells stably expressing hERG; higher = less effect of the substance. The protocol:
Briefly, Chinese hamster ovary (CHO) cells stably expressing the hERG channel were dislodged from tissue culture flasks and dispensed into PPC plates. […] During the recording, background leak currents were estimated by a 100 ms step to -80 mV from an initial holding potential of -70 mV and subtracted from the subsequent current measurement. The campaign was conducted in two phases using slight differences in recording protocol. In the first phase, the initial voltage pulse used a 100 ms step to -30 mV from a holding potential of -70 mV, a 2 s conditioning step to +25 mV, and a 2 s test step to -30 mV. During the second phase of the screen, the potential during the conditioning step was raised to +45 mV. In both phases of the campaign, a secondary voltage pulse was applied using the same parameters as the second phase initial pulse. The initial and secondary pulses were applied in the absence of compound, and upon application of 1 μM and 10 μM test concentrations. […]
Take `COc1ccc(C(CNC(=O)c2cc3c(s2)CCC(C)C3)N2CCCC2)cc1` (centres unmarked): the “hERG current change (%, negative = inhibition) at 10uM” value is -57.7%. The figure for `C=C1c2ccc(C)cc2NC(=O)N1c1ccccc1` is -1.2%. For `CCNC(=O)N1CCCC(C(=O)c2ccc3cc(OC)ccc3c2)C1` (centres unmarked), the “hERG current change (%, negative = inhibition) at 10uM” value came out at -22.5%.

As to `Cl.OC1(c2ccc(F)cc2)CCN(Cc2ccccc2)C1` (centres unmarked), the “hERG current change (%, negative = inhibition) at 10uM” value is recorded as -15.1%.

With `CCCCNS(=O)(=O)c1ccc(NC(=O)C2CCCO2)cc1` (centres unmarked), the “hERG current change (%, negative = inhibition) at 10uM” value is listed as -8.88%. The result for `O=C(/C=C\c1ccc(-c2cccc([N+](=O)[O-])c2)o1)N1CCOCC1` reads -10.2%; that for `FC(F)Oc1ccc(NC(=S)NCC2COc3ccccc3O2)cc1` (centres unmarked), -5.83%. The figure for `COc1cccc(CN2CCN(C3CCN(c4cccc(C)c4C)CC3)CC2CCO)c1` (centres unmarked) is -66.2%; for `CC(=NCCCn1ccnc1)c1c(-c2ccccc2)[nH]n(-c2nc3ccccc3s2)c1=O` it is -70.8%; for `COc1ccc(C(=O)NNC(=O)CN2CCC(n3nnc4cc(C)ccc43)CC2)cc1` it is -15%. The result for `CSc1ccccc1C(=O)NCCOc1cccc(C)c1` reads 17.7%; that for `CCN(CC(=O)N1CCCCCC1)S(=O)(=O)c1ccc(Cl)cc1`, -13.5%; that for `O=C(NC(=S)Nc1ccc2cn[nH]c2c1)c1ccccc1`, -2.32%.

For the compound `O=C(CCCn1c(SCC(=O)NCC2CCCO2)nc2ccccc2c1=O)NCc1ccccc1` (centres unmarked), the “hERG current change (%, negative = inhibition) at 10uM” value was -29.6%. The result for `COc1ccc(CN(CCO)CCO)cc1[N+](=O)[O-].Cl` reads 3.54%. The figure for `Cc1cc(C)cc(Nc2cnn(C34CC5CC(CC(CC(=O)O)(C5)C3)C4)c(=O)c2Cl)c1` is 5.39%; for `COc1cc(/C=C(/NC(=O)c2ccccc2)C(=O)N2CCOCC2)c([N+](=O)[O-])cc1OC` it is -3.92%; for `CCN(CC)C(=O)C1CCCN(Cc2ccc3ccccc3c2)C1` (centres unmarked) it is -19%. The figure for `O=C(Nc1cccnc1Cl)c1cc(-c2ccccc2O)on1` is -5.16%; for `CCOC(=O)c1cnc2ccc(OC)cc2c1NCc1ccccc1` it is -65.8%. In the case of `COc1ccc(CNC(=O)CN(Cc2ccccc2Cl)C(=O)c2csnn2)cc1`, the “hERG current change (%, negative = inhibition) at 10uM” value is on record as -34.8%. The result for `O=C(Oc1c(Br)cc(C(=S)N2CCOCC2)cc1Br)c1ccc(Cl)cc1` reads 11.3%; that for `COC(=O)C1CCN(C(=O)N2CCOCC2)CC1`, 5.68%; that for `O=C(CN1C(=O)S/C(=C\c2ccc(F)cc2)C1=O)NCCCn1ccnc1`, -58.9%. The result for `CCC(C)[C@H]1COCCS(=O)(=O)N1Cc1ccccc1F` (some centres unmarked) reads -18.5%; that for `Cc1sc2nc(CSc3ccccc3)nc(N3CCN(C)CC3)c2c1C`, -58.5%. The result for `O=C(NNC(=O)c1ccncc1)Nc1ccc([N+](=O)[O-])cc1` reads 11.2%; that for `COc1cc(C(=O)NC2CCN(Cc3nnnn3Cc3cccs3)CC2)cc(OC)c1OC`, -5.59%. On to `NNC(=O)COc1ccc(F)cc1`, for which the “hERG current change (%, negative = inhibition) at 10uM” value was 9.33%. As for `CN(C(=O)COC(=O)c1ccc2c(c1)OCO2)C1CCS(=O)(=O)C1` (centres unmarked), the “hERG current change (%, negative = inhibition) at 10uM” value is listed as 9.31%. The result for `COc1ccc(OC)c(CNC(=O)C2CCCN(c3ncnc4c3nc3n4CCCCC3)C2)c1` (centres unmarked) reads -59%. The figure for `O=C1N(Cc2cccc(Cl)c2)C[C@@H]2C[C@@H](c3ccccn3)N3CCC[C@@]123` is -18.5%; for `COc1ccccc1N(C(=O)c1ccco1)C(C(=O)NC1CCCC1)c1cccnc1` (centres unmarked) it is -0.441%. The figure for `CS(=O)(=O)O.Cc1ccc(N(CC2=NCCN2)c2cccc(O)c2)cc1` is -51.2%; for `CCn1c(COc2ccc(=O)n(-c3ccccc3)n2)nnc1SCc1ccc(OC)cc1` it is -67.7%; for `Cn1c(NCc2ccco2)nc2c1c(=O)n(Cc1ccc(Cl)c(Cl)c1)c(=O)n2C` it is -15.6%.

On to `O=S(=O)(/N=C(/NC(=S)Nc1ccccc1)c1ccccc1)c1ccc(Cl)cc1`, for which the “hERG current change (%, negative = inhibition) at 10uM” value is 18.9%. In the case of `COC(=O)c1ccc(OCC(O)CN2CCN(C(=O)c3ccco3)CC2)cc1.O=C(O)C(=O)O` (centres unmarked), the “hERG current change (%, negative = inhibition) at 10uM” value stood at -25.3%. Turning to `O=C(c1ccc2c(c1)OCO2)N1CCc2ccccc21`, the “hERG current change (%, negative = inhibition) at 10uM” value came to -2.34%. The result for `CC(=O)N1CCN(C(=O)CCc2nc3ccccc3c(=O)[nH]2)CC1` reads 2.7%; that for `COc1ccc2[nH]c(=O)c(CN(C(=O)c3cccnc3)c3cccc(C)c3)cc2c1`, 11.5%; that for `O=C(/C=C/c1cccc([N+](=O)[O-])c1)NC1CC2CCC1C2` (centres unmarked), -24.7%. In the case of `Cc1ccc(-n2ncc3ccccc3c2=O)cc1Cl`, the “hERG current change (%, negative = inhibition) at 10uM” value came to -3.72%. The figure for `Cc1ccccc1C(=O)N/N=C/c1ccccn1` is 5.6%; for `Cc1ccc(SCCN2CCN(CCc3ccccc3)CCC2=O)cc1` it is -69.6%. Take `O=C(O)c1cc(-c2ccccc2)nn1CC1CC(c2cccc([N+](=O)[O-])c2)=NO1` (centres unmarked): the “hERG current change (%, negative = inhibition) at 10uM” value is listed as 19.1%. The figure for `O=C(CCC(F)(F)F)N1CCCC(N2CCN(c3cccc(Cl)c3)CC2)C1` (centres unmarked) is -46.8%; for `Cc1ccc(CNC(=O)c2ccc(N3CCC4(CC3)CC(c3ccccc3)=NO4)c(NC(=O)c3cccc(C)c3)c2)cc1` it is -6.37%.

For `CN(C)c1nc(-c2ccccc2)nc(-c2ccc(Cl)cc2)c1C#N`, the “hERG current change (%, negative = inhibition) at 10uM” value was 8.49%. On to `O=C(CC1Oc2ccccc2NC1=O)NCCc1ccccc1` (centres unmarked), for which the “hERG current change (%, negative = inhibition) at 10uM” value is on record as -4.18%.

Take `Cc1ccc(S(=O)(=O)N2CCN(CC(O)COc3ccccc3)CC2)cc1` (centres unmarked): the “hERG current change (%, negative = inhibition) at 10uM” value was found to be -16.2%. For `C/C(=N\N1CCCCC1c1cccnc1)c1c(O)n(C2CCCCC2)c(=S)[nH]c1=O` (centres unmarked), the “hERG current change (%, negative = inhibition) at 10uM” value is recorded as 0.0734%. The result for `O=c1c(C=NCCCn2ccnc2)c(-c2ccccc2)[nH]n1-c1nc2ccccc2s1` reads -71.4%; that for `Cc1cc(C)c2nc(-n3nc(C)cc3N)cc(C)c2c1`, 20%.

In the case of `CCCCCc1c(C)nc(NCc2ccccc2)[nH]c1=O`, the “hERG current change (%, negative = inhibition) at 10uM” value is reported as -4.44%.

`COc1ccc(CN2CCN(Cc3cc(=O)oc4cc(C)ccc34)CC2)c(OC)c1OC`: the “hERG current change (%, negative = inhibition) at 10uM” value was -80.2%. For the compound `C[n+]1ccccc1/C=C1\Sc2ccccc2N1CCO.[I-]`, the “hERG current change (%, negative = inhibition) at 10uM” value is -2.79%. The result for `Cc1c(C)n(Cc2ccccc2)c2ncnc(NCCCN(C)C)c12` reads -28.4%. `C/C(=N/Nc1ccc(F)cc1)c1ccc(Cl)s1`: the “hERG current change (%, negative = inhibition) at 10uM” value came to 8.69%. The figure for `C=CCn1c(SCC(=O)c2cccs2)nc2sc(C)cc2c1=O` is 1.56%; for `CCn1c(=O)c2sccc2n2c(CCCC(=O)NC3CCN(Cc4ccccc4)CC3)nnc12` it is -6.43%. In the case of `COc1ccccc1/C=C/C=N/N1CCN(Cc2ccccc2)CC1`, the “hERG current change (%, negative = inhibition) at 10uM” value is -8.94%. The figure for `Cc1cc(F)ccc1NC(=O)c1ccc(NS(=O)(=O)c2cc(C(C)(C)C)ccc2C)cc1` is 0.887%; for `CCCC1(CCC)C(=O)NC(=NCCc2ccc(OC)c(OC)c2)NC1=O` it is 13.4%. The figure for `COc1ccc(-c2cc(C(=O)N3CCc4ccccc4C3)no2)cc1` is -0.668%; for `CC1CCN(S(=O)(=O)c2ccc3c(c2)N(CC(=O)NCCCN2CC(C)CC(C)C2)C(=O)CS3)CC1` (centres unmarked) it is -66.2%; for `Cc1ccc(C(=O)COC(=O)CCC(=O)NC2CCCCC2)cc1C` it is 14.8%. The result for `COc1ccc(NC(=O)CN(C)CC(=O)Nc2ccc(N3CCOCC3)cc2)c([N+](=O)[O-])c1` reads -26.2%; that for `CCC(C)c1ccccc1N1CC(C(=O)N2CCN(C(=O)c3ccco3)CC2)CC1=O` (centres unmarked), -12.6%. Turning to `COC(=O)c1ccc2c(=O)n(CCN3CCOCC3)c(SCC(=O)Nc3cccc(OC)c3)nc2c1`, the “hERG current change (%, negative = inhibition) at 10uM” value is listed as -37.9%. The result for `Cc1ccc(S(=O)(=O)NNC(=O)c2ccc3ccccc3n2)cc1` reads 3.47%. The result for `CCCCn1c(CN2CCN(C)CC2)nc2ccccc21` reads -67.1%; that for `Clc1ccc(C[n+]2cc(-c3ccccc3)n3c2CCC3)cc1Cl.[Cl-]`, -45.1%.

`CCCn1c2ccccc2c2cnn(CC(=O)NCCN(CC)CC)c(=O)c21`: the “hERG current change (%, negative = inhibition) at 10uM” value was -66.6%.

For `CCN1CCCC1CNC(=O)C(=O)NC(C)c1ccccc1` (centres unmarked), the “hERG current change (%, negative = inhibition) at 10uM” value is on record as 13%. The result for `CCN1CCCC1CNC(=O)Cn1cccc1C(=O)c1ccccc1` (centres unmarked) reads -3.53%. The figure for `Cc1cc(C)cc(N=C2NC(=O)/C(=C/c3cccs3)S2)c1` is 14.7%; for `CCOC(=O)CSc1nc2ccccc2c(=O)n1CCN1CCOCC1` it is -50.3%. The figure for `CCOC(=O)C1CCCN(Cc2ccc(OCC)cc2)C1` (centres unmarked) is -42.9%.

Regarding `Cc1ccc2oc(=O)c3cc(C(=O)NCCCN4CCCCCC4)sc3c2c1`, the “hERG current change (%, negative = inhibition) at 10uM” value was -40.2%.
